Our source for the binding signal values is article PMC7862700, “An all-to-all approach to the identification of sequence-specific readers for epigenetic DNA modifications on cytosine”.

Holding throughout (test): DAPPL (digital affinity profiling via proximity ligation, sequencing); 10 mM Tris-HCl pH 7.5, 50 mM NaCl, 1 mM DTT, 4% glycerol, room temperature, 30 min; GST-TFs on glutathione beads, 16-mer random dsDNA library, 0.1% formaldehyde crosslink after washing; high values mean tight binding
Holding throughout (conditions): protein: recombinant; tags: N-terminal GST; dsDNA, one strand shown

In one assay the target is T1, FLI1 (Homo sapiens, UniProt Q01543 1-452).
T1 sequence: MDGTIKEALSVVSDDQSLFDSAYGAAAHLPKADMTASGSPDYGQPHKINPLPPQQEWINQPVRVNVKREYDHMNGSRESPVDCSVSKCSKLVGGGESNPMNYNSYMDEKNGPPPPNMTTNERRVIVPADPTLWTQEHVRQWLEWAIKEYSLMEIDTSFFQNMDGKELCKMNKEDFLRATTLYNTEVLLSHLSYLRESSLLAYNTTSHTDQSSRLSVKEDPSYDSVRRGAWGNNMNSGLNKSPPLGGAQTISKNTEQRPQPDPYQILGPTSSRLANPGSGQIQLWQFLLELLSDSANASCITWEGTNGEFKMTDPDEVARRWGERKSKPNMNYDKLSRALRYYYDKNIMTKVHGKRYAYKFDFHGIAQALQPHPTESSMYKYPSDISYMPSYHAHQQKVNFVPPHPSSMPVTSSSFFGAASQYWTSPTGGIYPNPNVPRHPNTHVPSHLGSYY
In outline: (§1)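 Human transcription factors were made in yeast as GST fusions, captured on glutathione beads and barcoded with DNA. With a tag-only sample included, the pool was incubated with 200 nmole of a random double-stranded 16-mer DNA library in Tris/NaCl/DTT/glycerol buffer at room temperature for 30 min, then crosslinked with 0.1% formaldehyde after washing, ligated by proximity, amplified and sequenced. For binding signal, each hexamer's read frequency for a factor is divided by its frequency for the tag-only sample.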

The target in another assay is T2, ELK1 (Homo sapiens, UniProt P19419 1-428).
T2 sequence: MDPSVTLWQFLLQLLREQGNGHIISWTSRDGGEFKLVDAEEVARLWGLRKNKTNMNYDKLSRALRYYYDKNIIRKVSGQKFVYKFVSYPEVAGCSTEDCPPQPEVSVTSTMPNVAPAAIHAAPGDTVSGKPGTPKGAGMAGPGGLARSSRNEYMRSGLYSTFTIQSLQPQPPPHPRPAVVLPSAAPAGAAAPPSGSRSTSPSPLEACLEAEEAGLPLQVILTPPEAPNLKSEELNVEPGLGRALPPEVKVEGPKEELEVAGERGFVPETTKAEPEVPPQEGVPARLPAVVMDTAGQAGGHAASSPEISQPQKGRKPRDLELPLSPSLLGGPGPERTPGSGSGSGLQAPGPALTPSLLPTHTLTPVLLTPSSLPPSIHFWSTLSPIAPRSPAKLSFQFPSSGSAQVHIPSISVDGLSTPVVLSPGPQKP
An outline of the steps:
as §1

The target of the next assay is T3, GABPA (Homo sapiens, UniProt Q06546 1-454).
T3 sequence: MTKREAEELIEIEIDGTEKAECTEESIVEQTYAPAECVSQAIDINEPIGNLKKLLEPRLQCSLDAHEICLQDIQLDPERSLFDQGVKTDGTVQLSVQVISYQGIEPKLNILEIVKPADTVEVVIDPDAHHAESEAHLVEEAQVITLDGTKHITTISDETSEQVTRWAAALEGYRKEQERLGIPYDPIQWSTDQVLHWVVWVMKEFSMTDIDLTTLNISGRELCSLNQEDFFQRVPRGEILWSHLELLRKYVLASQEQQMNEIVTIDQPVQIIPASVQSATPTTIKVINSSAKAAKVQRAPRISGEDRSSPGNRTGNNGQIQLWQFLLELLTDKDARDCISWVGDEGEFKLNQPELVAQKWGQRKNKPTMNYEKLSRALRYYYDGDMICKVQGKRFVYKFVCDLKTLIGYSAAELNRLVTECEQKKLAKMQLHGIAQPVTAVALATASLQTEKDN
In outline:
as §1

The next assay concerns the target T4, ERG (Homo sapiens, UniProt P11308 1-479).
T4 sequence: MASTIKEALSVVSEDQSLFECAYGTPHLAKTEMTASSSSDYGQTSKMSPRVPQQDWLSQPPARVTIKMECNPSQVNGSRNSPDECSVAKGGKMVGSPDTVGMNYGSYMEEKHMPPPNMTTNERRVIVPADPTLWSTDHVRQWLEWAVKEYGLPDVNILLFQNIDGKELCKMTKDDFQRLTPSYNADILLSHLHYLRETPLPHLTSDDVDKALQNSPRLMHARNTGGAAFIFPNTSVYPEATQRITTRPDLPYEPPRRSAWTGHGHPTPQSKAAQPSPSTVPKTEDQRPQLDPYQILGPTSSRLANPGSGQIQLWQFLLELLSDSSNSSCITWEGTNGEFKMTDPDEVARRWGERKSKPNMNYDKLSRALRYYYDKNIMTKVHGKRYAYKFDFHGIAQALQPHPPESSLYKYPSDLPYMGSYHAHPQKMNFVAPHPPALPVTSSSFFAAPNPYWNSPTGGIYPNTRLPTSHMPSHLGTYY
In outline:
as §1

For another assay, the target named is ELF1 (Homo sapiens, UniProt P32519 1-619). An outline of the steps:
as §1

In the next assay the target is T5, EHF (Homo sapiens, UniProt Q9NZC4 1-300).
T5 sequence: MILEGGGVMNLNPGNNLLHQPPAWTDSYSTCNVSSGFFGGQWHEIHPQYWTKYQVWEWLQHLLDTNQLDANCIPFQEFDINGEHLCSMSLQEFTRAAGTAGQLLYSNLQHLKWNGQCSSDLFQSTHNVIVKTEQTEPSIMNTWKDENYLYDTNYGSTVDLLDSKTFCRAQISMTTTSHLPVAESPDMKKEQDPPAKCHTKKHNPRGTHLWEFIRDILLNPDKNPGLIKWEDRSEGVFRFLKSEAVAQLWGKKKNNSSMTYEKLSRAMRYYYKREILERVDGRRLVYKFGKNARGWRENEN
In outline:
as §1

A further assay has as its target SPI1 (Homo sapiens, UniProt P17947 1-270). In outline:
as §1

Another assay addresses SPIB (Homo sapiens, UniProt Q01892 1-262). In outline:
as §1

The target of a further assay is T6, ELK3 (Homo sapiens, UniProt P41970 1-407).
T6 sequence: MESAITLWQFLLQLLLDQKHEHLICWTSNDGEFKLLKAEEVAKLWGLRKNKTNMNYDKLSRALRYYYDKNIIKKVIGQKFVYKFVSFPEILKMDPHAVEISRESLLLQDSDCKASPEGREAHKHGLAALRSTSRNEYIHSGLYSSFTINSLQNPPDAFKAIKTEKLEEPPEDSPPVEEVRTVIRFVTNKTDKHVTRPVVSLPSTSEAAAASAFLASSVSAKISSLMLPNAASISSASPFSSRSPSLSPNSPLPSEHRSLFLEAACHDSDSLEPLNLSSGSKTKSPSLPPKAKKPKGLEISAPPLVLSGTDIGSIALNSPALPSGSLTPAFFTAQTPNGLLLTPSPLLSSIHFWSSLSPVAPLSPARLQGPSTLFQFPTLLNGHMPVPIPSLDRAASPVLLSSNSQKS
An outline of the steps: as §1

Another assay addresses T7, FEV (Homo sapiens, UniProt Q99581 1-238).
T7 sequence: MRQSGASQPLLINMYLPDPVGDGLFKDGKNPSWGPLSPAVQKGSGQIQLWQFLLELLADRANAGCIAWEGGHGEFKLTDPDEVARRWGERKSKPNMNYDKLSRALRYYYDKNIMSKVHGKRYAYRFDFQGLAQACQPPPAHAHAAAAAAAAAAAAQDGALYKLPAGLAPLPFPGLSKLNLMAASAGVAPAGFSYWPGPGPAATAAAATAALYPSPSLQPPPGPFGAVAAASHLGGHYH
In outline: as §1

A further assay deals with ETV5 (Homo sapiens, UniProt P41161 1-510). In outline:
as §1

A further assay deals with T8, SPIC (Homo sapiens, UniProt Q8N5J4 1-248).
T8 sequence: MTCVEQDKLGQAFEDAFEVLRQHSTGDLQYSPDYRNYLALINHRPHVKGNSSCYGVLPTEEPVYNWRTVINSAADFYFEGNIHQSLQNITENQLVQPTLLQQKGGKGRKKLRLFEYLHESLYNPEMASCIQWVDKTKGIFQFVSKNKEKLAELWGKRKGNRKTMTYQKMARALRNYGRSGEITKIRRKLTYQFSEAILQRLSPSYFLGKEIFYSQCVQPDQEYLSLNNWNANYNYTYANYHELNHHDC
In outline: as §1

The target in a further assay is ELF4 (Homo sapiens, UniProt Q99607 1-663). An outline of the steps:
as §1

A further assay deals with T9, ELK4 (Homo sapiens, UniProt P28324-2 1-405).
T9 sequence: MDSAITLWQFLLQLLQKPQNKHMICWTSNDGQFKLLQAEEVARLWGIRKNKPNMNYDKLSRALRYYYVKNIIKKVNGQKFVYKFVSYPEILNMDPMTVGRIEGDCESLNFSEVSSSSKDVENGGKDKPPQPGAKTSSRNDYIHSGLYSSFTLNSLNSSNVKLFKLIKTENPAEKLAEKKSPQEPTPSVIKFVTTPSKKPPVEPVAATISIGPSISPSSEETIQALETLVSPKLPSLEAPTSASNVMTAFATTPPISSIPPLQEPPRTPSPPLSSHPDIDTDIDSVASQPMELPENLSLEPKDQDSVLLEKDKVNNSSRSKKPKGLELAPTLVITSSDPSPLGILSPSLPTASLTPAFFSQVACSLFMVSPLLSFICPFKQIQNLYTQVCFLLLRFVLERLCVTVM
An outline of the steps: as §1

In the next assay the target is T10, ELF3 (Homo sapiens, UniProt P78545 1-371).
T10 sequence: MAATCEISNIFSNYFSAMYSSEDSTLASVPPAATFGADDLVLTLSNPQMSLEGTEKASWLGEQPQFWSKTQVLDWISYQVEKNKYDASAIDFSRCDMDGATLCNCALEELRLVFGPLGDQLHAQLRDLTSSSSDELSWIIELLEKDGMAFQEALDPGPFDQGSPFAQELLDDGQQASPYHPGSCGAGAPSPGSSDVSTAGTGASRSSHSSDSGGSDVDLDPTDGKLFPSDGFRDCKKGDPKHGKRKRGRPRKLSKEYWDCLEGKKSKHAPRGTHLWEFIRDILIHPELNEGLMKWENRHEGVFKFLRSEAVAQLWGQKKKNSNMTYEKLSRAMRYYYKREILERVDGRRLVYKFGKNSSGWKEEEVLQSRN
In outline: as §1

Another assay deals with ETV1 (Homo sapiens, UniProt P50549 1-477). In outline:
as §1

Another assay addresses T11, ETV2 (Homo sapiens, UniProt O00321 1-342).
T11 sequence: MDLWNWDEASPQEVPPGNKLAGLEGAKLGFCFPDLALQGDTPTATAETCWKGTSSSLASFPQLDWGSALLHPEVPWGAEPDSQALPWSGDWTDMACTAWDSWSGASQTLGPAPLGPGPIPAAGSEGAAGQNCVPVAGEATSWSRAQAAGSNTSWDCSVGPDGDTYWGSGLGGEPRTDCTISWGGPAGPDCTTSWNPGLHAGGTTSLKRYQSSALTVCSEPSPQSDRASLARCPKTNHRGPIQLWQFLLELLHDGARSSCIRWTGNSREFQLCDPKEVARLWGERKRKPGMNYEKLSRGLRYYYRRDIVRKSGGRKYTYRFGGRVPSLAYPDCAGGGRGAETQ
An outline of the steps:
as §1

Sequence of ELF1 (P32519 whole entry): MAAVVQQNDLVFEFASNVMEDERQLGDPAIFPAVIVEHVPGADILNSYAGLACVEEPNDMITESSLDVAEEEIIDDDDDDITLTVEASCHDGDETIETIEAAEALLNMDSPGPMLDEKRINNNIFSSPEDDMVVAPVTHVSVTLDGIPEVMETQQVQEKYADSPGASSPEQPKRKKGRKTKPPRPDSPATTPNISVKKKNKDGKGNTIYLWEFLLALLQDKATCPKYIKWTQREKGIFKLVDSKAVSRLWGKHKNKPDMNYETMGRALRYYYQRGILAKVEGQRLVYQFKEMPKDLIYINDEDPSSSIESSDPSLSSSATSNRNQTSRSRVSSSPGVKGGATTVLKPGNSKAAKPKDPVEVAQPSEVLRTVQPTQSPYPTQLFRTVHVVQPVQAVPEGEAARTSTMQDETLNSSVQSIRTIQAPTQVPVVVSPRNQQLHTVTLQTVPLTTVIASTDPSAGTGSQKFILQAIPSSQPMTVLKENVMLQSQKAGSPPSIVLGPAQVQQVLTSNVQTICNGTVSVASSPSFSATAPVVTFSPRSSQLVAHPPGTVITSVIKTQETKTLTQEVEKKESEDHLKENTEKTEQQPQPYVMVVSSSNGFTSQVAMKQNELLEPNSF
Sequence of ETV1 (P50549 whole entry): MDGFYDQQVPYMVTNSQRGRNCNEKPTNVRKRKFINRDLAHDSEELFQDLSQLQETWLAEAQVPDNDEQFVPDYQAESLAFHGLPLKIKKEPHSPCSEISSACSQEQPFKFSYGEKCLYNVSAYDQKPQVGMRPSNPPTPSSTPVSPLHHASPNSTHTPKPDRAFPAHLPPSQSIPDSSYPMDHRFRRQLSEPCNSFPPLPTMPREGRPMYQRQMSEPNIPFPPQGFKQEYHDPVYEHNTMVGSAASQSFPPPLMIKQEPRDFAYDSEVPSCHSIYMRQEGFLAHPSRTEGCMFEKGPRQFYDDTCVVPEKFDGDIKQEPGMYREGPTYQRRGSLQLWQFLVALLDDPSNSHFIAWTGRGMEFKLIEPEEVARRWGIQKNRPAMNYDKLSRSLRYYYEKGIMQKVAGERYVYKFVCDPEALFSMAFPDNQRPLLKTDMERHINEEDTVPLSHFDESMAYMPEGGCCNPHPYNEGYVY
Sequence of ETV5 (P41161 whole entry): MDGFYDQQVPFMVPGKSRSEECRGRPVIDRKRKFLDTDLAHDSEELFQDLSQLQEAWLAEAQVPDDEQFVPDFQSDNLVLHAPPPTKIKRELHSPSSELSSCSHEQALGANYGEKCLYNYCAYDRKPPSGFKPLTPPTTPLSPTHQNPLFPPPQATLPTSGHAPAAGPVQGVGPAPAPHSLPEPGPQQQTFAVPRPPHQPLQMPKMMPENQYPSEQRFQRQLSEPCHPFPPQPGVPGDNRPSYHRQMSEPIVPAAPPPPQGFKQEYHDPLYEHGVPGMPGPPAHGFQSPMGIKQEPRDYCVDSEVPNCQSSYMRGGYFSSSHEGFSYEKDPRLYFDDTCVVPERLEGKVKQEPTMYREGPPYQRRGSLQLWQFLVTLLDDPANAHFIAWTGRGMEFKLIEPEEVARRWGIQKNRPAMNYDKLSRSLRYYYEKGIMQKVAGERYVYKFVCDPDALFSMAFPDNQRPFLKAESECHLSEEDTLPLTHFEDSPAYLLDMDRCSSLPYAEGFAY
Sequence of SPIB (Q01892 whole entry): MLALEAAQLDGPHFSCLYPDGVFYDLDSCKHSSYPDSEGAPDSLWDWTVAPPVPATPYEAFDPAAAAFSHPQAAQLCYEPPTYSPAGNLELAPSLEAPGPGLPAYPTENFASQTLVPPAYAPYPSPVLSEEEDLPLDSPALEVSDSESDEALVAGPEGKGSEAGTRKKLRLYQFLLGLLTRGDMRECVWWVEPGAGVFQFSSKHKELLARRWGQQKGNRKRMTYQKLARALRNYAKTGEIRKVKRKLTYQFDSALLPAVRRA
Sequence of ELF4 (Q99607 whole entry): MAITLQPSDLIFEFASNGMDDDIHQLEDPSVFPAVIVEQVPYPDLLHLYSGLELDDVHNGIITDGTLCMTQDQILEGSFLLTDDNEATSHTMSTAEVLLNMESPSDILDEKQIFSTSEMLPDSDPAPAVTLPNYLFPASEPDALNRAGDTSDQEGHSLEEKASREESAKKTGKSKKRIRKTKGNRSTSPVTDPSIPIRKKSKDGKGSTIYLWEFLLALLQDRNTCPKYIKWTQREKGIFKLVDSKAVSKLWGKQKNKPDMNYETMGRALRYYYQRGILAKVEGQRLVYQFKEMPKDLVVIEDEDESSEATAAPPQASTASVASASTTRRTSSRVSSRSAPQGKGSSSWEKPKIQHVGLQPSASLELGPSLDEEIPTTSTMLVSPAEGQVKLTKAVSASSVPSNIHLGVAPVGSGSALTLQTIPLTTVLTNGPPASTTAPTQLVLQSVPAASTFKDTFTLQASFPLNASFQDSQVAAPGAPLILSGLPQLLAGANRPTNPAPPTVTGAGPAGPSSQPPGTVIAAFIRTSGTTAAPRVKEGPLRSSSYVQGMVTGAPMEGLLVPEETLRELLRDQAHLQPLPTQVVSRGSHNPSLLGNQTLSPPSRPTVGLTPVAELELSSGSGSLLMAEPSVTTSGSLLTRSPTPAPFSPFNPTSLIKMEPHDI

With CCAATG, the binding signal was 1.14 fold enrichment (6-mer frequency, TF over GST control) in the assay with FLI1; 1.11 fold enrichment (6-mer frequency, TF over GST control) in the assay with ELK1; 1.14 fold enrichment (6-mer frequency, TF over GST control) with GABPA; 1 fold enrichment (6-mer frequency, TF over GST control) with ERG; 1.15 fold enrichment (6-mer frequency, TF over GST control) in the assay with ELF1; 1.03 fold enrichment (6-mer frequency, TF over GST control) with EHF. Besides, the binding signal with SPI1 is 1.08 fold enrichment (6-mer frequency, TF over GST control); with SPIB, 1.15 fold enrichment (6-mer frequency, TF over GST control); in the assay with ELK3, 1.08 fold enrichment (6-mer frequency, TF over GST control); with FEV it was 1.1 fold enrichment (6-mer frequency, TF over GST control); in the assay with ETV5 it was 1.03 fold enrichment (6-mer frequency, TF over GST control); with SPIC it was 1.03 fold enrichment (6-mer frequency, TF over GST control). Further, the binding signal in the assay with ELF4 was 1.13 fold enrichment (6-mer frequency, TF over GST control); with ELK4, 1.13 fold enrichment (6-mer frequency, TF over GST control); in the assay with ELF3 it was 1.05 fold enrichment (6-mer frequency, TF over GST control); with ETV1 it was 1.06 fold enrichment (6-mer frequency, TF over GST control).
As for GCGCCC, the binding signal is 1.07 fold enrichment (6-mer frequency, TF over GST control) with FLI1; 1.1 fold enrichment (6-mer frequency, TF over GST control) with ELK1; 1.11 fold enrichment (6-mer frequency, TF over GST control) with GABPA; 1.13 fold enrichment (6-mer frequency, TF over GST control) with ERG; 1.11 fold enrichment (6-mer frequency, TF over GST control) in the assay with ELF1; 1.03 fold enrichment (6-mer frequency, TF over GST control) with EHF. For the same sequence, the binding signal with SPIB is 1.09 fold enrichment (6-mer frequency, TF over GST control); in the assay with ELK3, 1.18 fold enrichment (6-mer frequency, TF over GST control); in the assay with FEV, 1.08 fold enrichment (6-mer frequency, TF over GST control); in the assay with ETV5, 1.04 fold enrichment (6-mer frequency, TF over GST control); in the assay with SPIC, 1.01 fold enrichment (6-mer frequency, TF over GST control); with ELF4, 1.19 fold enrichment (6-mer frequency, TF over GST control). The binding signal with ELK4 is 1.02 fold enrichment (6-mer frequency, TF over GST control); with ETV2 it was 1.02 fold enrichment (6-mer frequency, TF over GST control); with ETV1 it was 1.05 fold enrichment (6-mer frequency, TF over GST control).
